What all share (assay): DAPPL (digital affinity profiling via proximity ligation, sequencing); 10 mM Tris-HCl pH 7.5, 50 mM NaCl, 1 mM DTT, 4% glycerol, room temperature, 30 min; GST-TFs on glutathione beads, 16-mer random dsDNA library, 0.1% formaldehyde crosslink after washing; high values mean tight binding
One assay has as its target T1, FEV (Homo sapiens, UniProt Q99581 1-238).
T1 sequence: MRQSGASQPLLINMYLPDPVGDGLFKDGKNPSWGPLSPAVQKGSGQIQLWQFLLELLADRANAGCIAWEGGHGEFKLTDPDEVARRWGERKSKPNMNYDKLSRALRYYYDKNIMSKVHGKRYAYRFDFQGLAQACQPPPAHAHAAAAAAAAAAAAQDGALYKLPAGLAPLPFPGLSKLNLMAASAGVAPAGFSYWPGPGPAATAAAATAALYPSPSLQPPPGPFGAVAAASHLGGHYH
Particulars: protein: recombinant; tags: N-terminal GST; dsDNA, one strand shown. The gist of the method: (§1)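 A tag-only sample was pooled with DNA-barcoded human transcription factors that had been expressed in yeast as GST fusions and captured on glutathione beads. The pools were incubated for 30 min at room temperature with 200 nmole of a random double-stranded 16-mer DNA library in Tris/NaCl/DTT/glycerol buffer, then washed, crosslinked with 0.1% formaldehyde, proximity-ligated (BsaI/T4 ligase, 1 h, 37 °C), PCR-amplified and sequenced on an Illumina NextSeq500. Binding signal is each hexamer's read frequency for a factor divided by its frequency for the tag-only sample.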

Another assay has as its target ETV5 (Homo sapiens, UniProt P41161 1-510). As to conditions: protein: recombinant; tags: N-terminal GST; dsDNA, one strand shown. The gist of the method:
as §1

The target in a further assay is HSF1 (Homo sapiens, UniProt Q00613 1-529). Particulars: protein: recombinant; tags: N-terminal GST; chain copies: 3; dsDNA, one strand shown. Summed up: as §1
The target of the next assay is T2, SPIC (Homo sapiens, UniProt Q8N5J4 1-248).
T2 sequence: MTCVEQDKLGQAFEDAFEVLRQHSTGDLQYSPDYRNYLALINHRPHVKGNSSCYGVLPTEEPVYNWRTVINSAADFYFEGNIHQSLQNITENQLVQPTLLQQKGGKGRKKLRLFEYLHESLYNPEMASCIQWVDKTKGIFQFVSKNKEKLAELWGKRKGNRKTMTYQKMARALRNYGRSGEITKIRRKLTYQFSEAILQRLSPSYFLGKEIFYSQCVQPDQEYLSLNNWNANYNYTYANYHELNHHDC
As to conditions: protein: recombinant; tags: N-terminal GST; dsDNA, one strand shown. The gist of the method: as §1

The target in the next assay is ELF4 (Homo sapiens, UniProt Q99607 1-663). As to conditions: protein: recombinant; tags: N-terminal GST; dsDNA, one strand shown. The gist of the method:
as §1

The next assay concerns the target T3, ELK4 (Homo sapiens, UniProt P28324-2 1-405).
T3 sequence: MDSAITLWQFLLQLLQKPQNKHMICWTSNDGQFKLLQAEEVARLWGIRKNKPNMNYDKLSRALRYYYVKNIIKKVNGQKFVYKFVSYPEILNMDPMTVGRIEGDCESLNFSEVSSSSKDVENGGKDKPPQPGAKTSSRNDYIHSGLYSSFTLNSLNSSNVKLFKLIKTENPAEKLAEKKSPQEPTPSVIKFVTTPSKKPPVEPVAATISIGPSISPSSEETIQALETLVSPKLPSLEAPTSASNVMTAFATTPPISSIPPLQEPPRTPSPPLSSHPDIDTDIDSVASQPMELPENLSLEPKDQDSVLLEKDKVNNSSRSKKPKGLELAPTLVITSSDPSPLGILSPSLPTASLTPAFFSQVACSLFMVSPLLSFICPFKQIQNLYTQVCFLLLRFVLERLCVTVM
Particulars: protein: recombinant; tags: N-terminal GST; dsDNA, one strand shown. The gist of the method: as §1

In the next assay the target is T4, ETV2 (Homo sapiens, UniProt O00321 1-342).
T4 sequence: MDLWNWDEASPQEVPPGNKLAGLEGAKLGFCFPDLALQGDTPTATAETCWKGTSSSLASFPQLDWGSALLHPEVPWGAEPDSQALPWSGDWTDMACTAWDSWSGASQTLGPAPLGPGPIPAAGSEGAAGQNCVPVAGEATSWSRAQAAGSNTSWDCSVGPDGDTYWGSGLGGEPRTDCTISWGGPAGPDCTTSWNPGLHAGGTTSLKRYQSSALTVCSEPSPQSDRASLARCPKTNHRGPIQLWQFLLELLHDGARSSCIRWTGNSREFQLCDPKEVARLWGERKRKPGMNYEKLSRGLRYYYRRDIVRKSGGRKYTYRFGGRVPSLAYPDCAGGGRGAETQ
As to conditions: protein: recombinant; tags: N-terminal GST; dsDNA, one strand shown. The gist of the method: as §1

Another assay addresses T5, ELF3 (Homo sapiens, UniProt P78545 1-371).
T5 sequence: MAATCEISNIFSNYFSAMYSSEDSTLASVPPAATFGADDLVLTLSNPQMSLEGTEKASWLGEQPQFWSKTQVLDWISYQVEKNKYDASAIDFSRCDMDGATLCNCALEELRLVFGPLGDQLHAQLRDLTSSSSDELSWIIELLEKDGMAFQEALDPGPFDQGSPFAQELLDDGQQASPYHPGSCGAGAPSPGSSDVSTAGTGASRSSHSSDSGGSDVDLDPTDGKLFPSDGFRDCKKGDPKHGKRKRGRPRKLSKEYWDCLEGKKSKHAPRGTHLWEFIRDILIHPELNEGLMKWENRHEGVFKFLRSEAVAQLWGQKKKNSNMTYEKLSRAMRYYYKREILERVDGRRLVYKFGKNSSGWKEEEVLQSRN
Particulars: protein: recombinant; tags: N-terminal GST; dsDNA, one strand shown. The gist of the method:
as §1

The target in a further assay is CRX (Homo sapiens, UniProt O43186 1-299). As to conditions: protein: recombinant; tags: N-terminal GST; dsDNA, one strand shown. Summed up: as §1
A further assay deals with ETV1 (Homo sapiens, UniProt P50549 1-477). As to conditions: protein: recombinant; tags: N-terminal GST; dsDNA, one strand shown. Summed up:
as §1

Another assay addresses T6, ERF (Homo sapiens, UniProt P50548 1-548).
T6 sequence: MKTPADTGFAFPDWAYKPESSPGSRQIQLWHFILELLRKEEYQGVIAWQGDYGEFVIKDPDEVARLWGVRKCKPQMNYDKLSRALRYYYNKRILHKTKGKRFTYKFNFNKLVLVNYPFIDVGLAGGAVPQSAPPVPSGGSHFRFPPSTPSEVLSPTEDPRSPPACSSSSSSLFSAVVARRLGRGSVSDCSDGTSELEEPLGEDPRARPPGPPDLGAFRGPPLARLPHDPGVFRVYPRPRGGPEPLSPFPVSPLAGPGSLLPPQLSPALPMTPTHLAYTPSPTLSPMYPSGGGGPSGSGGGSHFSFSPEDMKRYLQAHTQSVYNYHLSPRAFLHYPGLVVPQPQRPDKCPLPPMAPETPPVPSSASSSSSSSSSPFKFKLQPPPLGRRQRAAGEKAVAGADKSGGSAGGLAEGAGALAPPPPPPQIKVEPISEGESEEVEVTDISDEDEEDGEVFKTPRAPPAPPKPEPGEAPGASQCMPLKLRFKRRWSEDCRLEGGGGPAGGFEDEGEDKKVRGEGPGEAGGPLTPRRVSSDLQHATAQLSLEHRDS
As to conditions: protein: recombinant; tags: N-terminal GST; dsDNA, one strand shown. Summed up: as §1

In the next assay the target is T7, ETV3L (Homo sapiens, UniProt Q6ZN32 1-361).
T7 sequence: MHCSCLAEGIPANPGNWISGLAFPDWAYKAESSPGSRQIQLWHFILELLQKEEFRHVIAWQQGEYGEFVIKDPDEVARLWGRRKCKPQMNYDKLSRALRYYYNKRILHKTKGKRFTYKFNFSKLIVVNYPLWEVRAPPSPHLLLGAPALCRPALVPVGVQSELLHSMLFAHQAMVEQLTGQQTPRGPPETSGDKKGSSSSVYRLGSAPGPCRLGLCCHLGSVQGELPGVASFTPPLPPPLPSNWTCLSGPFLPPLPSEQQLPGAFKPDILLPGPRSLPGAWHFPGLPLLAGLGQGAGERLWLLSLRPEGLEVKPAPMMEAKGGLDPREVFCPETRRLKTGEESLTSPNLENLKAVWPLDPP
Particulars: protein: recombinant; tags: N-terminal GST; dsDNA, one strand shown. Summed up: as §1

A further assay deals with T8, ETS2 (Homo sapiens, UniProt P15036 1-469).
T8 sequence: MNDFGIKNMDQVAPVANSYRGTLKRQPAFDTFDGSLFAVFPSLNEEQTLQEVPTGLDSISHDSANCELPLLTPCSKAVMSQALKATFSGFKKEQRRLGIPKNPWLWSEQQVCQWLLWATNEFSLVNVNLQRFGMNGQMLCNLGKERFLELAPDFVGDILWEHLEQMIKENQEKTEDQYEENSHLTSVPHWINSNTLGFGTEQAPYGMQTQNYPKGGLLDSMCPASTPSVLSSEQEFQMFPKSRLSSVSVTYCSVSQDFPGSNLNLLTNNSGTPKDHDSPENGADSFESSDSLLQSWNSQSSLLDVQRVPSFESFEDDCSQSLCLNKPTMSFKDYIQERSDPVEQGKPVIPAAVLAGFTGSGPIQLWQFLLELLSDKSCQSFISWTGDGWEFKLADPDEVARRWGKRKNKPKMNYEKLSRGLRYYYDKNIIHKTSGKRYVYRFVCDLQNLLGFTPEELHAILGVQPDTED
Particulars: protein: recombinant; tags: N-terminal GST; dsDNA, one strand shown. Summed up: as §1

The target of another assay is T9, SPDEF (Homo sapiens, UniProt O95238 1-335).
T9 sequence: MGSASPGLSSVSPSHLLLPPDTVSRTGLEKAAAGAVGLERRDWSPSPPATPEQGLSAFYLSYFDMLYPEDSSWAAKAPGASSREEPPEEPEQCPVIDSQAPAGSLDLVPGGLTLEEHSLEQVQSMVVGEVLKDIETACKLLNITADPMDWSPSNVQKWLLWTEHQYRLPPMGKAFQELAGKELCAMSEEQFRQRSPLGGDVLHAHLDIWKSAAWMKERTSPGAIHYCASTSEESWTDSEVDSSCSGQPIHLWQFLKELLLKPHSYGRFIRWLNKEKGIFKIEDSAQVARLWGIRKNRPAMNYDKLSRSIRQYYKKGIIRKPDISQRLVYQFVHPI
As to conditions: protein: recombinant; tags: N-terminal GST; dsDNA, one strand shown. Summed up: as §1

For a further assay, the target named is T10, ETV7 (Homo sapiens, UniProt Q9Y603 1-341).
T10 sequence: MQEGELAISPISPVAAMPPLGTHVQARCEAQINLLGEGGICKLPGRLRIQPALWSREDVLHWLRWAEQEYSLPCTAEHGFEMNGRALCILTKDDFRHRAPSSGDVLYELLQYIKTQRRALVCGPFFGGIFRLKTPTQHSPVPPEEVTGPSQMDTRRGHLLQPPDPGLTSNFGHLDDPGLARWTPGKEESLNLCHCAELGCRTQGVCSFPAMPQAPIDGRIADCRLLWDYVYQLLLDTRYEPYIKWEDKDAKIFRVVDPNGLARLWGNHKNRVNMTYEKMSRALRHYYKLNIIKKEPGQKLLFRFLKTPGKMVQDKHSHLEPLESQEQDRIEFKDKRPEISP
Particulars: protein: recombinant; tags: N-terminal GST; dsDNA, one strand shown. The gist of the method:
as §1

Another assay deals with T11, ELF5 (Homo sapiens, UniProt Q9UKW6-2 1-255).
T11 sequence: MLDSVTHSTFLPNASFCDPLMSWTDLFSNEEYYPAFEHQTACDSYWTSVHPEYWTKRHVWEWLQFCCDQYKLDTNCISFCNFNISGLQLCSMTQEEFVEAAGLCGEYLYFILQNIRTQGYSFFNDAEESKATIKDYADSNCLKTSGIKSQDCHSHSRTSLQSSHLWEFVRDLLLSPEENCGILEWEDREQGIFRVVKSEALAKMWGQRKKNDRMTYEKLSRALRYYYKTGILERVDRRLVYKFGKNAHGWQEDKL
Particulars: protein: recombinant; tags: N-terminal GST; dsDNA, one strand shown. Summed up: as §1

For another assay, the target named is T12, ETV3 (Homo sapiens, UniProt P41162-2 1-143).
T12 sequence: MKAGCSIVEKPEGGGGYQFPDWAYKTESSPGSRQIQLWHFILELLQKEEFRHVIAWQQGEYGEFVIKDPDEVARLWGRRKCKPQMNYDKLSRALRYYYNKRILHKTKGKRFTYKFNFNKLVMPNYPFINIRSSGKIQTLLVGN
Particulars: protein: recombinant; tags: N-terminal GST; dsDNA, one strand shown. Summed up: as §1

The next assay deals with ETV6 (Homo sapiens, UniProt P41212 1-452). As to conditions: protein: recombinant; tags: N-terminal GST; dsDNA, one strand shown. Summed up: as §1
Sequence of ETV6 (P41212 whole entry): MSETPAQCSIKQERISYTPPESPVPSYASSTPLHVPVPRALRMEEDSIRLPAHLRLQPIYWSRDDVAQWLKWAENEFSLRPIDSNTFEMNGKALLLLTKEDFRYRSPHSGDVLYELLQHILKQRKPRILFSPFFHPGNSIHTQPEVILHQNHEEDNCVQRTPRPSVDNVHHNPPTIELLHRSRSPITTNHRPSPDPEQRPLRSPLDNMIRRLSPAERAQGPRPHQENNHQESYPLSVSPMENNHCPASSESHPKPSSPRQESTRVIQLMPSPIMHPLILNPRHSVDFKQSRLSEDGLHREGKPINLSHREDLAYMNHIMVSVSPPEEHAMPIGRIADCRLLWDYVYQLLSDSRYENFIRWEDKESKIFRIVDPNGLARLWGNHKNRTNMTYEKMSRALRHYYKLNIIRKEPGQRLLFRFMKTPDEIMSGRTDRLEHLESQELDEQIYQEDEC

Sequence of ELF4 (Q99607 whole entry): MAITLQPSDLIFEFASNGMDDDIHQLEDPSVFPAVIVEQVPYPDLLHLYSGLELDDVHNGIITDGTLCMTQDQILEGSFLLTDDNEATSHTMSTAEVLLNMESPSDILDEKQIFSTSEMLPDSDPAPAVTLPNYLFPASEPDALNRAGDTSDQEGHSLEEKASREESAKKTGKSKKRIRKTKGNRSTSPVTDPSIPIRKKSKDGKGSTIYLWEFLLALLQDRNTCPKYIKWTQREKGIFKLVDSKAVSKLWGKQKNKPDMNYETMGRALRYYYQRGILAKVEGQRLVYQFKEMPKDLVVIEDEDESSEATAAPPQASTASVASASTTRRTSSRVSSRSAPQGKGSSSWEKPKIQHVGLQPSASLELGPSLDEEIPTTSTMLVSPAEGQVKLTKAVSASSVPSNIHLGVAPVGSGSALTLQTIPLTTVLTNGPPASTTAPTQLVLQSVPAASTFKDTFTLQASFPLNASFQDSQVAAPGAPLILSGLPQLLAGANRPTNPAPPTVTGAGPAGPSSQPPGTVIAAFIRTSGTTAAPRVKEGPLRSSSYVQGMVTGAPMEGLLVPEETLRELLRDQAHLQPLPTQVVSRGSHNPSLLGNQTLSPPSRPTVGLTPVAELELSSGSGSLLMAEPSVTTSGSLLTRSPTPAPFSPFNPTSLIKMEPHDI
Sequence of ETV5 (P41161 whole entry): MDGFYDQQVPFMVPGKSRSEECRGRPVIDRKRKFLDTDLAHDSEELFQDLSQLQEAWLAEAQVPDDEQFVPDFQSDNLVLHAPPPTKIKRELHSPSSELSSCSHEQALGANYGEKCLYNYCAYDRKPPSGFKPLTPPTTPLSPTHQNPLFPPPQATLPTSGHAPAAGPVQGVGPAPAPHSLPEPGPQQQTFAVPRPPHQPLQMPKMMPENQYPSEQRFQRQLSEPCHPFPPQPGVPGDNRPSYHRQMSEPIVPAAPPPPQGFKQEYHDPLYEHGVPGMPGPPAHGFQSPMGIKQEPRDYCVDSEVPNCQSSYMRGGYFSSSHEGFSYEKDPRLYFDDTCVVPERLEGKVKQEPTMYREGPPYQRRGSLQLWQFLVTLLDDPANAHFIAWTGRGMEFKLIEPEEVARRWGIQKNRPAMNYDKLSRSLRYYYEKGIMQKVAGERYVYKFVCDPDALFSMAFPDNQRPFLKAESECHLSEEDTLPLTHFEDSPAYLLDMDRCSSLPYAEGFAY
Sequence of HSF1 (Q00613 whole entry): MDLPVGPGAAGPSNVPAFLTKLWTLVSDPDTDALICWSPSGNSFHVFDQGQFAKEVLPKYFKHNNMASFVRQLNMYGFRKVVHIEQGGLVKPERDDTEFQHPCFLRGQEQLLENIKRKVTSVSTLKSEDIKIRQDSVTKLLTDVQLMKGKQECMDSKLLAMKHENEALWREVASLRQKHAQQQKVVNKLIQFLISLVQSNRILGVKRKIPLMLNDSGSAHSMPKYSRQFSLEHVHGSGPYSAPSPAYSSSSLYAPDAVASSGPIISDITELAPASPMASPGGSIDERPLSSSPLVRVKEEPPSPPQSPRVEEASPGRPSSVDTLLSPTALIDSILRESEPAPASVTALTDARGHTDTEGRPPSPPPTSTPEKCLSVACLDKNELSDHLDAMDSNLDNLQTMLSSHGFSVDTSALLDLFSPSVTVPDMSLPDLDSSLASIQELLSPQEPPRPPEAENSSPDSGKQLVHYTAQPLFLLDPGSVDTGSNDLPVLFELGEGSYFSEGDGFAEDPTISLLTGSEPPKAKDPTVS
Sequence of ETV1 (P50549 whole entry): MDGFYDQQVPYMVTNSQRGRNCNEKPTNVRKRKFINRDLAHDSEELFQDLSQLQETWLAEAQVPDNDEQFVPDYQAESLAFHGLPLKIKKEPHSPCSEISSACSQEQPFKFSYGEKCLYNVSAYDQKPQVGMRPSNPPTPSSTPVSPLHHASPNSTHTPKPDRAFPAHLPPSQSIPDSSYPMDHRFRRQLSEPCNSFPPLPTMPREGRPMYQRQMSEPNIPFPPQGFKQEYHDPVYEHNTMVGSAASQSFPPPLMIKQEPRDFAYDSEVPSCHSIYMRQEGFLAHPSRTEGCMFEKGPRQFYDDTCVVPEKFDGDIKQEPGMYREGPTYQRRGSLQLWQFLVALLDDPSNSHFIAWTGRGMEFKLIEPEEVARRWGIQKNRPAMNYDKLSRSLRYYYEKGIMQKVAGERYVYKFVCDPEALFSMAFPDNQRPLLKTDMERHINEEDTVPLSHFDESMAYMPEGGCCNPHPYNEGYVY
Sequence of CRX (O43186 whole entry): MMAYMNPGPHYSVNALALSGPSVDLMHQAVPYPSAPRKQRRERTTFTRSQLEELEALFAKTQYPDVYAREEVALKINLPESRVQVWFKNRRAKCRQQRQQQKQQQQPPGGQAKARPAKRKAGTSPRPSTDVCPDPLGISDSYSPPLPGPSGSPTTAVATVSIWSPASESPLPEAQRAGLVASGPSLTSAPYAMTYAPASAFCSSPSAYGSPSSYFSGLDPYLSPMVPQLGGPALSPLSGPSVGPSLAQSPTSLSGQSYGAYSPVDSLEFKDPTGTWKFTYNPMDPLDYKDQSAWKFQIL

For TTACAC, the binding signal in the assay with FEV is 1.24 fold enrichment (6-mer frequency, TF over GST control); with ETV5, 1.23 fold enrichment (6-mer frequency, TF over GST control); with HSF1 it was 1.35 fold enrichment (6-mer frequency, TF over GST control); with SPIC, 1.17 fold enrichment (6-mer frequency, TF over GST control); with ELF4, 1.21 fold enrichment (6-mer frequency, TF over GST control); with ELK4 it was 1.25 fold enrichment (6-mer frequency, TF over GST control). The binding signal was 1.16 fold enrichment (6-mer frequency, TF over GST control) with ETV2; 1.2 fold enrichment (6-mer frequency, TF over GST control) with ELF3; 1.73 fold enrichment (6-mer frequency, TF over GST control) with CRX; 1.27 fold enrichment (6-mer frequency, TF over GST control) in the assay with ETV1; 1.2 fold enrichment (6-mer frequency, TF over GST control) in the assay with ERF; 1.15 fold enrichment (6-mer frequency, TF over GST control) in the assay with ETV3L. For the same sequence, the binding signal with ETS2 was 1.22 fold enrichment (6-mer frequency, TF over GST control); in the assay with SPDEF it was 1.23 fold enrichment (6-mer frequency, TF over GST control); in the assay with ETV7, 1.19 fold enrichment (6-mer frequency, TF over GST control); with ELF5 it was 1.19 fold enrichment (6-mer frequency, TF over GST control); with ETV3 it was 1.15 fold enrichment (6-mer frequency, TF over GST control); with ETV6 it was 1.2 fold enrichment (6-mer frequency, TF over GST control).

Source of the values: publication PMC7862700, “An all-to-all approach to the identification of sequence-specific readers for epigenetic DNA modifications on cytosine”.
